# Test system: VDR:RXRa (NR concentration 270 nM, RXRa partner concentration 90 nM)
# Assay: PBM binding z-score (relative to random genomic background probes); higher = stronger binding; sequences stand for … in GC…GCGATTGACAGCGTAGAATGAAGG
# Experimental: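 Protein-binding microarray (Agilent 4x180K custom design, double-stranded 60-nt probes: 5' GC cap, 34-nt variable region, 24-nt constant primer region; full probe sequence given). Purified or IVT nuclear receptor:RXRα heterodimers (3:1 NR:RXRα, mostly 270:90 nM) or homodimers were incubated for 1 h in PBS with 2% milk and no ligand, then detected with Alexa488 antibodies. Fluorescence from o1-orientation probes (~5 replicates averaged) was converted to z-scores against 500 random hg19 background probes. Variable regions are seed direct-repeat (DR0–DR5) sites, all their single-nucleotide variants and half-site ablations.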
row,Sequence,PBM binding z-score
1,AGTCAAAGTTCAGGACAAGGTAACGTAAAGCACG,2.55
2,ATCGAAAGGTCGAGGTGACTATAGAGAAAGGGAA,2.55
3,ATCTCTAGGTAAAGCTCAGTGAAAGATCGATAGA,-0.295
4,CAAGCTAGGTCACAGAGGTCAAAGTCCGTGCGTA,8.14
5,CCTTACGGGTCATGGTTATAGCACGGGTGGTACG,3.23
6,TAGCCTAGGTCAGATTGGGCCAGTATACGCTATA,0.524
7,ATGTGTAGGTTAAGGGTCATTCAGGTTGGTTCGC,5.79
8,CCGAGTAGGTTTTGGGGCATTCAGGCAACGGTGA,-0.239
9,TCAGACAGGTGAAGTTAACTCAGGTACGCAGTCG,0.573
10,ATCTCTAGGTAAAGATCAGTGAAAGATCGATAGA,-0.0816
11,ACTAGTTGGTCAGCAGAGGTCACACACAATTCGG,4.87
12,TCTTGTAGATCAGCAGGCTAAGAAAGCTGGCCAA,-0.106
13,AGAGTGAGGTTATACGTAGATCAGGGAAGAAAGT,1.6
14,ACTCGGAGGACAAAGGTCGGAGCTACGCCAGTGA,0.947
15,CATACAGGGTCAGCTAGGCCAGAGTGGGGACGGC,4.01
16,CAAACTAGGTCAAGAGGTCAAAGTGCGCTTCCCG,6.26
17,CCGACTGGGGCAAGGTTACGATAACGCACAGCCA,0.0294
18,CCTAGTTGGTCAGGAGTTCACACACCGGATATGA,3.54
19,CCTCGGAGGACAACAGGAGCTCAGAGCTGCCAGA,-0.533
20,ATATGTAGGTTAGCTGGGGACATTCAGACTAGGC,2.39

row,Sequence,PBM binding z-score
1,ATATGTAGATTAGCTGGGGTCATTCAGACTAGGC,4.91
2,CTAACTAGGTCATCCAGGACAGTGAATACATTGA,4.72
3,TCTAGCAGGCAAGAGGGTCACTCAAGAGGTACGG,2.01
4,ACTAGTTGGTCAGGTGAGGTCACACACAATTCGG,4.8
5,TGAATGAGGTTGAAGATCAGGGAACGTGGCGTCG,-0.171
6,CAAACTAGATCAAAGGTCAAAGTCGAGCCAACCA,4.93
7,AGTTACGGGTCAACGAGGTTATAGCACGCGTATA,7.65
8,ATCTCTAGCTAAAGTTCAGTGAAAGATCGATAGA,1.49
9,ATATGTAGGTTAACGGTCATTCAGGTTGGTTCGC,2.32
10,GCTATTAGTTGAATGGGCAACCGAATGATTCTCG,-0.287
11,ATCTCTAGGTAACAAGTTCATTGAAAGAGAGGAC,3.84
12,CCTTACGGGTCACTGACAGGATATAGCATTTGGA,3.36
13,TCTAGTTGGTCAAAGGTGACACACTCGAAATGCG,1.92
14,CCTAGCAGGCCAATCTGGGTCACTCACGGCTTGA,0.411
15,ATATGTAGGTTACATCCGGGCCATTCAGGCTATG,0.659
16,CGTCCAAGGCCAATGCTAGGTCAGTGAAAGCATT,0.034
17,TCTGCTAGGTCAGTTGGTTAGCTAACGAGCTGCC,0.227
18,CCGAATGGGGCAGAAAGGTTACCATACCATCCGG,1.33
19,CCTGCTAGGTCATGGTCACCTAATCTACAGTATG,2.03
20,ATCTCTAGGTAAAAGATCAGTGAATCCCGAGGAT,-0.291
